Bioassay records (PubChem BioAssay)
These entries were drawn from the full list.
aSyn 5UTR act = Activators via SNCA 5'UTR binding, MLPCN; alpha-synuclein 5'UTR reporter, activators screen; activity score, % (tested at 7.5 µM), hits read low; actives 7.1% (n = 300,000); AID 1814; in the data active = activity score below about -60%
Large screens that a line does not name were inactive.

CS(=O)(=O)Nc1ccc(C(=O)NCCc2ccccc2)cc1	aSyn 5UTR act -125
CC1CCc2c(nc3ncnn3c2NCCc2ccccc2F)C1 (configuration not stated)	aSyn 5UTR act -69
Cc1c(/C(O)=C2/C(=O)C(=O)N(CCN3CCOCC3)C2c2cccs2)cnn1-c1ccccc1 (configuration not stated)	aSyn 5UTR act -155
COc1ccccc1C(=O)Nc1nc2ccccc2[nH]1	none
Oc1ccc(-c2csc(-c3ccccc3)n2)cc1O	aSyn 5UTR act -224
COc1cccc(OCc2cc(C(=O)NCc3ccc4c(c3)OCO4)no2)c1	aSyn 5UTR act -71
O=C1N=C(N2CCCCC2)S/C1=C\c1cn[nH]c1-c1ccccc1	aSyn 5UTR act -78
CSc1nc2c(cnn2-c2ccccc2)c(=O)n1N	aSyn 5UTR act -91.6
Cc1csc(NC(=O)c2ccccc2O)n1	aSyn 5UTR act -84
C/C(=N/NC(=O)c1cnccn1)c1cccs1	aSyn 5UTR act -65.2
CC(/C=C/c1ccccc1)=N\Nc1nc(C)cc(C)n1	aSyn 5UTR act -96
O=C(/C(=C(\[O-])c1ccccc1)[n+]1ccc2ccccc2c1)c1ccc(Cl)cc1	aSyn 5UTR act -63
Cc1csc(NC(=O)c2cc3c(s2)-c2ccccc2OC3)n1	aSyn 5UTR act -211.1
Cc1ccc2nc(/C=C/c3cccc(F)c3)ccc2c1	aSyn 5UTR act -172
O=C(Cn1cnc2c(oc3nc4c(cc32)CCCC4)c1=O)Nc1cccc(Cl)c1	none
COc1ccc(-c2ccc(SCC(=O)NC3CCCCC3)nn2)cc1	aSyn 5UTR act -83.0
Cc1ccc(-c2noc(CN3CCC(C(N)=O)CC3)n2)cc1	aSyn 5UTR act -86
Cc1snc2sc(C(=O)c3ccc(Br)cc3)c(N)c12	aSyn 5UTR act -101
Cc1ccc2nc(-c3cccc(NC(=O)c4ccco4)c3)[nH]c2c1	aSyn 5UTR act -121
C=CCN(C(=O)C1=NN(C2CCS(=O)(=O)C2)C(=O)CC1)c1nc(-c2ccc([N+](=O)[O-])cc2)cs1 (configuration not stated)	aSyn 5UTR act -134.7
Cc1ccc(Nc2nnc(SCC3CCCCO3)s2)cc1 (configuration not stated)	aSyn 5UTR act -137
CC(C)C(=O)Nc1ccc(-c2csc(-c3ccccc3)n2)cc1	aSyn 5UTR act -205
CCN1CCN(c2c(Cl)cccc2NC(=O)c2ccc([N+](=O)[O-])o2)CC1	none
CC(=O)Oc1ccc(Cl)cc1/C=C/c1ccc2ccccc2n1	aSyn 5UTR act -259
O=C(NC(C(=O)c1ccccc1)N1CCOCC1)c1ccccc1 (configuration not stated)	aSyn 5UTR act -66.7
CC1(C)CC(=O)C/C(=N/Nc2nc3ccccc3s2)C1	aSyn 5UTR act -67
Cc1ccc(-c2n[nH]c(Cc3ccccc3)n2)cc1	aSyn 5UTR act -126
COc1ccc(OCC(=O)Nc2ccc(OC)c(S(=O)(=O)N3CCCCC3)c2)cc1	aSyn 5UTR act -96
Cc1cccc(-c2nc3cc(NC(=O)C4CCCO4)ccc3o2)c1 (configuration not stated)	none
Fc1ccc(-c2nnn(Cc3ccccc3Cl)n2)cc1	aSyn 5UTR act -68.9
N/C(=N\OC(=O)c1cccc(Br)c1)c1ccc(Br)cc1	aSyn 5UTR act -96
Cc1ccccc1NC(=O)c1cnc2ccccn2c1=O	none
Cc1cc(N2CCN(c3nc(-c4ccc([N+](=O)[O-])cc4)cs3)CC2)c2ccccc2n1	none
COc1cc(/C=N/NC(=O)c2ccncc2)ccc1OCC(=O)Nc1ccccc1	aSyn 5UTR act -100
COC(=O)c1ccc(NC(=O)c2cccc(OC)c2)cc1	aSyn 5UTR act -255
Cc1ccc(C(=O)O/N=C(\N)c2ccc(Br)cc2)cc1C	aSyn 5UTR act -136
O=C(Nc1ccc2nc3ccccc3nc2c1)c1ccccc1	aSyn 5UTR act -96.6
Cc1ccc(-c2nnc(-c3cccc(Br)c3)o2)cc1	aSyn 5UTR act -159
N#CC1=C(N)Oc2ccc3ccccc3c2C1c1cccnc1 (configuration not stated)	none
CCOC(=O)CNC(=O)c1ccc(OCC(F)(F)F)cc1	aSyn 5UTR act -76
c1ccc2nc(-c3ccncc3)ccc2c1	aSyn 5UTR act -96.2
Cc1cccc(Nc2nc3c(s2)CCCC3)c1	aSyn 5UTR act -256.5
Cc1nc(NC(=O)CSc2nnnn2C)sc1C	aSyn 5UTR act -121
CCOC(=O)c1c(CSC(=N)N)n(-c2ccccc2)c2cc(Br)c(OC(C)=O)cc12	aSyn 5UTR act -71
CSc1nc(O)c(/C=C2\C=Nc3ccccc32)[nH]1	aSyn 5UTR act -221
CC(C)(C)C1CCc2c(sc3c2C(=O)NC(c2ccco2)N3)C1 (configuration not stated)	aSyn 5UTR act -185.9
CC(=O)Nc1sc(N/N=C\c2ccccc2F)nc1-c1cccs1	aSyn 5UTR act -184
Nc1c(-c2ccccc2)cnc2cc(-c3ccccc3)nn12	aSyn 5UTR act -121
Cc1cc(Cl)ccc1OCC(=O)N1CCCCC1	aSyn 5UTR act -108
CCOC(=O)c1sc2nc3c(cc2c1N)C(=O)CC(C)(C)C3	aSyn 5UTR act -126
CCN1CCN(Cc2ccc(NC(=O)c3ccc(C)c(/C=C/c4cnc(Nc5cc(N6CCNCC6)nc(C)n5)cn4)c3)cc2C(F)(F)F)CC1	none
Cc1ccc2nc(/C(C#N)=C\c3ccc(N4CCOCC4)o3)[nH]c2c1	aSyn 5UTR act -231
NC(N)=N/N=C/c1ccc(OCc2ccc(Cl)cc2)cc1	aSyn 5UTR act -66.0
